The campaign covered roughly 310,000 compounds. About 14,000 (4.5%) showed an effect of 50% or more. Effects have a minus sign here. Shown is part of a subset that was picked to be rich in strong results.
The compounds below were run against human ether-à-go-go-related gene (hERG) potassium channel (human, UniProt Q12809) (assay: primary screen, population patch clamp on CHO cells stably expressing hERG; higher = less effect of the substance).
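Note: peak tail current of the secondary pulse compared with the same well before compound.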

human ether-à-go-go-related gene (hERG) potassium channel, sequence (Q12809 whole entry, looked up): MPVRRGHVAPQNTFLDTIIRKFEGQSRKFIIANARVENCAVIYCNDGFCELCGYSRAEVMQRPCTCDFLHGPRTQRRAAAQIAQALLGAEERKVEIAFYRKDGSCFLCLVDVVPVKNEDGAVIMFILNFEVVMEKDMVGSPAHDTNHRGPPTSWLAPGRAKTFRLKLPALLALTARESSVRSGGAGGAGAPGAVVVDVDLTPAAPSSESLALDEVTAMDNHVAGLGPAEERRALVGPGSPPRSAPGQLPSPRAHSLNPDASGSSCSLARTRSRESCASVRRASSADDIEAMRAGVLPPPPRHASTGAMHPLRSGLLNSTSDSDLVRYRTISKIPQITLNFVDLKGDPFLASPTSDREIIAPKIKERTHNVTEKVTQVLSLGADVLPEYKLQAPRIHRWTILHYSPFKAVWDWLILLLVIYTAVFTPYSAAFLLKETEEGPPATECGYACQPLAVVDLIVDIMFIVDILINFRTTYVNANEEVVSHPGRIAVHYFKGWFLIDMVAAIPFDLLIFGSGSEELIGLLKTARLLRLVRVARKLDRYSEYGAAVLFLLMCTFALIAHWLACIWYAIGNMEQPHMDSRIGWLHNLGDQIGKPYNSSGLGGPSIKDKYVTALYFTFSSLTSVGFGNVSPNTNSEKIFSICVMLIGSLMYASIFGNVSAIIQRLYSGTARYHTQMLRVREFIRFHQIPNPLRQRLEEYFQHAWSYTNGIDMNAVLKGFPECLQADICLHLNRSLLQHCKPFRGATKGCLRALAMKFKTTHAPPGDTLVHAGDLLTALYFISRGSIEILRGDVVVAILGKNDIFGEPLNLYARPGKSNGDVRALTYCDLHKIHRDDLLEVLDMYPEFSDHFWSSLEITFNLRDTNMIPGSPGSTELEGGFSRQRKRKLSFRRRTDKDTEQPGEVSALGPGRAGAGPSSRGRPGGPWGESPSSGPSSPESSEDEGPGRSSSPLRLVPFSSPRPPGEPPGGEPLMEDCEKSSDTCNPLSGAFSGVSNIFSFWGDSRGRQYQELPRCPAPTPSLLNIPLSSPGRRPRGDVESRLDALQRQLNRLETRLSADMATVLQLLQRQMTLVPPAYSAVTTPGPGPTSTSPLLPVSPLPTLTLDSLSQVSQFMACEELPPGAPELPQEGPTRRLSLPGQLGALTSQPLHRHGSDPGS

With `O=C(CCNS(=O)(=O)c1ccccc1)OCC(=O)c1ccc(Cl)cc1` as the compound, how does the “hERG current change (%, negative = inhibition) at 10uM” value read?
Its value is -30%.

`CCn1c(C)nc2c(=O)oc3ccccc3c21` was tested. Which “hERG current change (%, negative = inhibition) at 10uM” value did it give?
Its value is -9.57%.

`CCCOc1ccc(C2(C(=O)O)CCCC2)cc1` was tested. Which “hERG current change (%, negative = inhibition) at 10uM” value did it give?
The value was 6.16%.

Which “hERG current change (%, negative = inhibition) at 10uM” value does the source give for `Cc1ccc2oc(C(=O)N3CCN(c4cccc(C)n4)CC3)c(C)c2c1` here?
Its value is 8.84%.

For `CCOc1ccc(C(=O)Nc2ccccc2N2CCOCC2)cc1`, which “hERG current change (%, negative = inhibition) at 10uM” value is on record?
The value was -5.52%.

Which “hERG current change (%, negative = inhibition) at 10uM” value does the source give for `COc1ccc(C(C(=O)NC2CCCC2)N(C(=O)c2ccoc2C)c2cc(C)cc(C)c2)cc1` (centres unmarked) here?
The value was -10.9%.

Which “hERG current change (%, negative = inhibition) at 10uM” value does the source give for `COc1cc(C2C(C#N)=C(N)N(c3cccnc3)C3=C2C(=O)CCC3)ccc1O` (centres unmarked) here?
The value was -12%.

With `O=C1CN(C(=O)COC(=O)Cc2ccsc2)c2ccccc2N1` as the compound, how does the “hERG current change (%, negative = inhibition) at 10uM” value read?
The value was -4.05%.

`Cc1ccc(SCC(=O)c2cc(C)c(O)c(C)c2)cc1` was tested. Which “hERG current change (%, negative = inhibition) at 10uM” value did it give?
Its value is -3.19%.

`CCOc1cc(CN2CCN(CCc3ccccc3)C(CCO)C2)ccc1OC` (centres unmarked) was tested. Which “hERG current change (%, negative = inhibition) at 10uM” value did it give?
The value was -66.5%.

How did the “hERG current change (%, negative = inhibition) at 10uM” value turn out when `NC(=O)COc1ccc(C(=O)NCC2(N3CCOCC3)CCCCC2)cc1` was run?
The value was 6.98%.

With `COCCCn1cnc2c(c1=O)c1nc3ccccc3nc1n2-c1ccc(C)cc1` as the compound, how does the “hERG current change (%, negative = inhibition) at 10uM” value read?
The value was -37%.

Which “hERG current change (%, negative = inhibition) at 10uM” value does the source give for `CC1CCCCN1C(=O)CSc1nnc(-c2ccco2)n1C` (centres unmarked) here?
The value was 4.88%.

How did the “hERG current change (%, negative = inhibition) at 10uM” value turn out when `CCOC(=O)C1(CC2CC2)CCN(Cc2cn[nH]c2-c2cccc(F)c2)CC1` was run?
Its value is -91.6%.

How did the “hERG current change (%, negative = inhibition) at 10uM” value turn out when `COc1ccccc1CN1Cc2cccc3c2[C@@H](CC1=O)[C@H](O)[C@H](O)C3` was run?
The value was 4.43%.

For `COc1ccccc1N1CCN(C2CC(=O)N(c3cccc(Br)c3)C2=O)CC1` (centres unmarked), which “hERG current change (%, negative = inhibition) at 10uM” value is on record?
The value was -53.7%.

Which “hERG current change (%, negative = inhibition) at 10uM” value does the source give for `CCCCCCN=C(CC)c1c(O)n(CCCC)c(=O)[nH]c1=O` here?
Its value is -55.4%.

With `O=C(c1ccc([N+](=O)[O-])cc1)N1CCN(c2cccc3[nH]ccc23)CC1` as the compound, how does the “hERG current change (%, negative = inhibition) at 10uM” value read?
Its value is -72.7%.

How did the “hERG current change (%, negative = inhibition) at 10uM” value turn out when `COc1ccc(S(=O)(=O)N2CCN(Cc3cc(=O)n4ccccc4n3)CC2)cc1` was run?
Its value is -31.4%.

`Cc1ccc(NC(=O)NCCN2CCN(C(=O)Nc3ccc(C)cc3)CC2)cc1` was tested. Which “hERG current change (%, negative = inhibition) at 10uM” value did it give?
Its value is -36.4%.

With `COc1ccc(CNCCc2ccccc2)cc1OCC(N)=O` as the compound, how does the “hERG current change (%, negative = inhibition) at 10uM” value read?
Its value is -12%.

For `COc1cc(C(=O)NC2CC(C)(C)Cc3c2cnn3-c2ccccc2)cc(OC)c1OC` (centres unmarked), which “hERG current change (%, negative = inhibition) at 10uM” value is on record?
The value was 8.92%.

How did the “hERG current change (%, negative = inhibition) at 10uM” value turn out when `CN(C)CC1CCCCC1OC(=O)c1ccc(S(=O)(=O)N(C)c2ccccc2)cc1` (centres unmarked) was run?
Its value is 17.8%.

Which “hERG current change (%, negative = inhibition) at 10uM” value does the source give for `O=C(Nc1c(F)cccc1F)c1cnc(N2CCN(c3ccccn3)CC2)c2ccccc12` here?
Its value is -4.56%.

`O=C(c1cc2nc(-c3ccccc3)cc(C(F)(F)F)n2n1)N1CCOCC1` was tested. Which “hERG current change (%, negative = inhibition) at 10uM” value did it give?
Its value is -29.3%.

How did the “hERG current change (%, negative = inhibition) at 10uM” value turn out when `Cc1[nH]n(-c2cccc([N+](=O)[O-])c2)c(=O)c1-c1ccccc1` was run?
The value was 15.8%.

`CCN1CCCC1CNCc1cccc(OC)c1OCc1ccccc1F.Cl` (centres unmarked) was tested. Which “hERG current change (%, negative = inhibition) at 10uM” value did it give?
The value was -54.4%.

With `COc1ccc(Cn2c(C)nnc2-c2cnn(C)c2N)cc1` as the compound, how does the “hERG current change (%, negative = inhibition) at 10uM” value read?
Its value is 14.8%.

How did the “hERG current change (%, negative = inhibition) at 10uM” value turn out when `COc1ccc(OC)c(C(O)c2coc3ccc(O)c(CN4CCOCC4)c23)c1` (centres unmarked) was run?
The value was -11.4%.

For `COc1ccc(S(=O)(=O)N2CCC(C(=O)NCc3ccco3)CC2)cc1`, which “hERG current change (%, negative = inhibition) at 10uM” value is on record?
The value was -25.4%.

How did the “hERG current change (%, negative = inhibition) at 10uM” value turn out when `CCc1ccc(NC(=O)COn2nnc3ccc(S(=O)(=O)N(C)C)cc32)cc1` was run?
Its value is -29.1%.

How did the “hERG current change (%, negative = inhibition) at 10uM” value turn out when `Cc1ccc(Cn2nc(C)c3cc(C(=O)OCC(N)=O)sc32)cc1` was run?
The value was 7.64%.

Which “hERG current change (%, negative = inhibition) at 10uM” value does the source give for `CCN(CC)c1ccc(S(=O)(=O)N2CCOCC2)cc1NC(=O)CN1CCN(Cc2ccccc2)CC1.Cl` here?
Its value is -45.7%.

Which “hERG current change (%, negative = inhibition) at 10uM” value does the source give for `COc1cccc(CNc2ncc(-c3ccccc3)n2C)c1` here?
Its value is -35.6%.

Which “hERG current change (%, negative = inhibition) at 10uM” value does the source give for `C=CCCC(=O)NC1CC(C)(C)Cc2c1cnn2-c1cccc(F)c1` (centres unmarked) here?
The value was -68.4%.

How did the “hERG current change (%, negative = inhibition) at 10uM” value turn out when `CCCCCC(=O)Nc1ccc(N2CCN(C(=O)CCC)CC2)cc1` was run?
The value was -32.8%.

For `O=C(NC1CCCCC1)c1ccc(CNc2ccccc2)o1`, which “hERG current change (%, negative = inhibition) at 10uM” value is on record?
Its value is -9.19%.

For `COc1ccc(-c2noc(CCC(=O)NCCCN3CCN(c4ccccc4F)CC3)n2)cc1`, which “hERG current change (%, negative = inhibition) at 10uM” value is on record?
The value was -61%.

Which “hERG current change (%, negative = inhibition) at 10uM” value does the source give for `CCOc1ccc(C(=O)N/N=C(\c2ccccc2)c2ccccn2)cc1` here?
The value was -27%.

For `CC(=O)c1ccc2c(c1)OCCOCCOc1ccccc1OCCOCCO2`, which “hERG current change (%, negative = inhibition) at 10uM” value is on record?
Its value is -74.4%.

For `C=CCN(CC=C)C(=S)NC(=O)c1ccc(OC)c(Br)c1`, which “hERG current change (%, negative = inhibition) at 10uM” value is on record?
The value was 5.1%.

How did the “hERG current change (%, negative = inhibition) at 10uM” value turn out when `COc1ccc(/C=C(\C#N)C(=O)NCc2ccccc2)cc1` was run?
The value was 19.4%.

Which “hERG current change (%, negative = inhibition) at 10uM” value does the source give for `O=C(c1cc(COc2ccc(F)c(F)c2)on1)N1CCOCC1` here?
The value was 5.02%.

For `NC(=O)CSc1nnc(-c2cnccn2)n1Cc1ccco1`, which “hERG current change (%, negative = inhibition) at 10uM” value is on record?
Its value is 7.06%.

For `COc1ccc(NC(=O)CCCC2=NS(=O)(=O)c3ccccc3N2)cc1`, which “hERG current change (%, negative = inhibition) at 10uM” value is on record?
The value was 17%.

How did the “hERG current change (%, negative = inhibition) at 10uM” value turn out when `Cl.c1ccc2c(N3CCNCC3)cccc2c1` was run?
The value was 10.9%.

For `CCN(C(=O)c1ccc(Cl)c([N+](=O)[O-])c1)c1ccccc1`, which “hERG current change (%, negative = inhibition) at 10uM” value is on record?
Its value is -5.95%.

With `CC1(C)CC(=O)c2ccc(OCc3ccc([N+](=O)[O-])cc3)cc2O1` as the compound, how does the “hERG current change (%, negative = inhibition) at 10uM” value read?
Its value is -57.7%.

Which “hERG current change (%, negative = inhibition) at 10uM” value does the source give for `COc1ccc2[nH]cc(CCNS(=O)(=O)c3ccccc3)c2c1` here?
The value was 11.7%.

For `CCN(CC(=O)Nc1cc(C)on1)CC(=O)Nc1ccccc1C(F)(F)F`, which “hERG current change (%, negative = inhibition) at 10uM” value is on record?
Its value is 13.7%.

With `O=C(CCCOc1ccccc1)Nc1ccc(Br)cc1` as the compound, how does the “hERG current change (%, negative = inhibition) at 10uM” value read?
Its value is 22.3%.

`Cc1ccc(N(CC(O)CN2CCOCC2)S(=O)(=O)c2ccc([N+](=O)[O-])cc2)cc1` (centres unmarked) was tested. Which “hERG current change (%, negative = inhibition) at 10uM” value did it give?
Its value is -65.2%.

Which “hERG current change (%, negative = inhibition) at 10uM” value does the source give for `Cc1cccc(OCCNc2ccc([N+](=O)[O-])cn2)c1` here?
The value was -21.3%.

With `O=C(O)C(=O)O.OC(COCc1ccc(Cl)cc1)CN1CC=C(c2ccccc2)CC1` (centres unmarked) as the compound, how does the “hERG current change (%, negative = inhibition) at 10uM” value read?
Its value is -77.2%.

Which “hERG current change (%, negative = inhibition) at 10uM” value does the source give for `CCOC(=O)C1(CC2CC2)CCN(Cc2ccc3cccc(F)c3n2)CC1` here?
Its value is -48.3%.

How did the “hERG current change (%, negative = inhibition) at 10uM” value turn out when `O=C(NCC(=O)N(c1cccnc1)C(C(=O)NC1CCCC1)c1ccccc1F)c1ccco1` (centres unmarked) was run?
Its value is -0.301%.

— paper PMC4336329 (PLoS ONE, 2015)
